Residual activity data for 1 compound are collected here from ChEMBL document CHEMBL2218924, “A broad activity screen in support of a chemogenomic map for kinase signalling research and drug discovery” (Biochem J, 2013).

Assay [1] deals with Tyrosine-protein kinase SYK (Homo sapiens) (UniProt P43405). The note with it: at 10 µM.
Assay [2] concerns the target T1, Mitogen-activated protein kinase kinase kinase 7 (Homo sapiens) (UniProt O43318).
T1 sequence (whole entry): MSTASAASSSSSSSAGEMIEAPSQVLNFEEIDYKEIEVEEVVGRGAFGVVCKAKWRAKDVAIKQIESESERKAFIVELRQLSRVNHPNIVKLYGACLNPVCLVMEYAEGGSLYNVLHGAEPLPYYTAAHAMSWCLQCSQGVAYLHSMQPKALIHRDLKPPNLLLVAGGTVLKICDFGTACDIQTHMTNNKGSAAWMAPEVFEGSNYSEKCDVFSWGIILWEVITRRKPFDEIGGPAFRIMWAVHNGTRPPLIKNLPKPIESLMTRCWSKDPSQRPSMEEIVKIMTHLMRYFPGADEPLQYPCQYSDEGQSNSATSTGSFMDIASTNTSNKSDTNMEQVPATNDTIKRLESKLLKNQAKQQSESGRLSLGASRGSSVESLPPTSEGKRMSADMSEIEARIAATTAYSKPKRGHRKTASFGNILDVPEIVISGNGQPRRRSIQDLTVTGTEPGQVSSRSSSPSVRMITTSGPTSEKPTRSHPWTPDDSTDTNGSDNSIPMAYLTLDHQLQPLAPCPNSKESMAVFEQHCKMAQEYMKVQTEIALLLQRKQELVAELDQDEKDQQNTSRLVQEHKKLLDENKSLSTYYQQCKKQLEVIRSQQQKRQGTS
The note with it: at 1 µM.

The target in assay [3] is T1, Mitogen-activated protein kinase kinase kinase 7 (Homo sapiens). The settings on record: at 10 µM.
In assay [4] the target is T2, Serine/threonine-protein kinase TAO1 (Homo sapiens) (UniProt Q7L7X3).
T2 sequence (whole entry): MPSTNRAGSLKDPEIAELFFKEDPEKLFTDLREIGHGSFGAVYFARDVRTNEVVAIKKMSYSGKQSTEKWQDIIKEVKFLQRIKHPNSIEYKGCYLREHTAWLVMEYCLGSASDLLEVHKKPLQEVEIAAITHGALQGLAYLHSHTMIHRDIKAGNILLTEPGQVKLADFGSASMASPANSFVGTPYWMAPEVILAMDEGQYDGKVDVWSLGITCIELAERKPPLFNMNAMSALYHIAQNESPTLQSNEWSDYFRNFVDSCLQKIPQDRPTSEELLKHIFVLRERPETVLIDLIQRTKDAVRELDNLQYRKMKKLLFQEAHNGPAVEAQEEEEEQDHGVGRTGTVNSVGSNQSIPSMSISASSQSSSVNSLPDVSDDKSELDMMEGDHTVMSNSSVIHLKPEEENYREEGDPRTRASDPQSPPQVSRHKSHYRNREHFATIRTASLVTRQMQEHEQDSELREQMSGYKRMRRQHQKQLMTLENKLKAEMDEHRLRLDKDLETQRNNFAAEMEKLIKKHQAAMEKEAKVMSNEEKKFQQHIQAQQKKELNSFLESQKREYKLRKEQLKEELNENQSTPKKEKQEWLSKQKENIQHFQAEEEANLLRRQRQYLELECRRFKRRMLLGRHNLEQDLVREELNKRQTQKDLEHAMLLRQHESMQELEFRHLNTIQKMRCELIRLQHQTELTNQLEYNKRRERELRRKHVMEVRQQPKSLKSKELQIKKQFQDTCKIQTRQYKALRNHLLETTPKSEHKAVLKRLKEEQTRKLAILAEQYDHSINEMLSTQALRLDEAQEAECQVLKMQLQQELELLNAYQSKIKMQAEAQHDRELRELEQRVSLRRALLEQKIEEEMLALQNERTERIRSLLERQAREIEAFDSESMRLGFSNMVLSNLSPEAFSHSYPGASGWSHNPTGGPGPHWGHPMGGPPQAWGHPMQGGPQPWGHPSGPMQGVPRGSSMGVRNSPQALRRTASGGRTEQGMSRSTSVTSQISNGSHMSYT
The settings on record: at 1 µM.

Assay [5] deals with T2, Serine/threonine-protein kinase TAO1 (Homo sapiens). The note with it: at 10 µM.
Assay [6] deals with T3, Serine/threonine-protein kinase TAO2 (Homo sapiens) (UniProt Q9UL54).
T3 sequence (whole entry): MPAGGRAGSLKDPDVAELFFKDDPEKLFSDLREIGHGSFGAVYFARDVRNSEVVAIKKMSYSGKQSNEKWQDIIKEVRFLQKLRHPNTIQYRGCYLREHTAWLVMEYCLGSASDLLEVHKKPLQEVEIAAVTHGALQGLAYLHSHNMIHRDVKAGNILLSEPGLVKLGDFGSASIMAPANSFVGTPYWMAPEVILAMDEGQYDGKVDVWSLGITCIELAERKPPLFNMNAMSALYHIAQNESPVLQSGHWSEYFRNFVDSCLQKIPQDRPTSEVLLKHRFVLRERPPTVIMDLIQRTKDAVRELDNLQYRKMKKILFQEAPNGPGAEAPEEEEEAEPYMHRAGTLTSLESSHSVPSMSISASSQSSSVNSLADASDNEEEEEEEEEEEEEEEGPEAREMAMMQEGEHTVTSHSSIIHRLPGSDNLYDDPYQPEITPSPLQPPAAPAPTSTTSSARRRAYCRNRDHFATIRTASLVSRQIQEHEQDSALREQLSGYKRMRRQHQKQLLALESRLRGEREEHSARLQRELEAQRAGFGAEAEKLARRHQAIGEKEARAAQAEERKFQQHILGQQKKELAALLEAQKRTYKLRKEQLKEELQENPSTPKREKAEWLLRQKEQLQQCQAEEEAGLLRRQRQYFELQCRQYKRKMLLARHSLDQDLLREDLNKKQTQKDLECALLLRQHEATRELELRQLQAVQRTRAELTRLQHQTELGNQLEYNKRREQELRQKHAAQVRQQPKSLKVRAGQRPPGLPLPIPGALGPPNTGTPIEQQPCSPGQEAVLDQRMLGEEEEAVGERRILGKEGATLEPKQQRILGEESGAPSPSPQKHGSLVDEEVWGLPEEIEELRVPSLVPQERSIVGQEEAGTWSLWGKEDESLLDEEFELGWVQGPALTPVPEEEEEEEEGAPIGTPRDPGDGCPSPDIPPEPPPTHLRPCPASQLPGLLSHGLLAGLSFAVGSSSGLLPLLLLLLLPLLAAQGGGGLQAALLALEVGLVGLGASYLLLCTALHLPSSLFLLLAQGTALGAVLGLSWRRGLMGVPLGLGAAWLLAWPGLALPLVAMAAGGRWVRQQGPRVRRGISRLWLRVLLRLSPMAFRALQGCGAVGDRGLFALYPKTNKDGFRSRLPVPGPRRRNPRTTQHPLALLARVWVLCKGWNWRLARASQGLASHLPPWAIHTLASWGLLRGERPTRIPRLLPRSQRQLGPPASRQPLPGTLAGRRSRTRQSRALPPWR
The note with it: at 1 µM.

The target of assay [7] is T3, Serine/threonine-protein kinase TAO2 (Homo sapiens). The settings on record: at 10 µM.
The target in assay [8] is T4, Serine/threonine-protein kinase TAO3 (Homo sapiens) (UniProt Q9H2K8).
T4 sequence (whole entry): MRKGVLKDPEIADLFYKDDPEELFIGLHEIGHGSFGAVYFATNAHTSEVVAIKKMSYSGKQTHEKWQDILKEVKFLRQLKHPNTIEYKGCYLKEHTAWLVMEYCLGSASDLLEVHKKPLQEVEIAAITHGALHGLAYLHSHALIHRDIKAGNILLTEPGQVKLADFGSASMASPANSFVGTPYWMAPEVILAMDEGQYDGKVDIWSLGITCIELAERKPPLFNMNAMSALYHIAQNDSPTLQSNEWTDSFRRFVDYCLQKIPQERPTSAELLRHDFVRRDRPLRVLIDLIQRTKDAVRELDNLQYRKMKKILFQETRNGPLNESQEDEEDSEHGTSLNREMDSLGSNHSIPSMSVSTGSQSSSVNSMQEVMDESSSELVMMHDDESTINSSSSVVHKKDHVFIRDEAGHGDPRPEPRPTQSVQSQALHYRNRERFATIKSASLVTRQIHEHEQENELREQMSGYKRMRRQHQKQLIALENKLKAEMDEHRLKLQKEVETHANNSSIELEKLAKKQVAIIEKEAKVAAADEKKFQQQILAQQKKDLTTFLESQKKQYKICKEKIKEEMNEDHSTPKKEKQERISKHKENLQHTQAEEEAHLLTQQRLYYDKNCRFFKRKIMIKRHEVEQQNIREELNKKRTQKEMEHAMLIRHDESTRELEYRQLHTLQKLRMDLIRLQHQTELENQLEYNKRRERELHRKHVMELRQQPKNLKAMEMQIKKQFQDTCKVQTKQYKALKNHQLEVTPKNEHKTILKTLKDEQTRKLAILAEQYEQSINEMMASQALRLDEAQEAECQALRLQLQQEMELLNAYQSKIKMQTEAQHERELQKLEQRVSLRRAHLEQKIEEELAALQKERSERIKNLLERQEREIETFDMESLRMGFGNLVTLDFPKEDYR
The note with it: at 1 µM.

In assay [9] the target is T4, Serine/threonine-protein kinase TAO3 (Homo sapiens). The note with it: at 10 µM.
The target of assay [10] is T5, Serine/threonine-protein kinase TBK1 (Homo sapiens) (UniProt Q9UHD2).
T5 sequence (whole entry): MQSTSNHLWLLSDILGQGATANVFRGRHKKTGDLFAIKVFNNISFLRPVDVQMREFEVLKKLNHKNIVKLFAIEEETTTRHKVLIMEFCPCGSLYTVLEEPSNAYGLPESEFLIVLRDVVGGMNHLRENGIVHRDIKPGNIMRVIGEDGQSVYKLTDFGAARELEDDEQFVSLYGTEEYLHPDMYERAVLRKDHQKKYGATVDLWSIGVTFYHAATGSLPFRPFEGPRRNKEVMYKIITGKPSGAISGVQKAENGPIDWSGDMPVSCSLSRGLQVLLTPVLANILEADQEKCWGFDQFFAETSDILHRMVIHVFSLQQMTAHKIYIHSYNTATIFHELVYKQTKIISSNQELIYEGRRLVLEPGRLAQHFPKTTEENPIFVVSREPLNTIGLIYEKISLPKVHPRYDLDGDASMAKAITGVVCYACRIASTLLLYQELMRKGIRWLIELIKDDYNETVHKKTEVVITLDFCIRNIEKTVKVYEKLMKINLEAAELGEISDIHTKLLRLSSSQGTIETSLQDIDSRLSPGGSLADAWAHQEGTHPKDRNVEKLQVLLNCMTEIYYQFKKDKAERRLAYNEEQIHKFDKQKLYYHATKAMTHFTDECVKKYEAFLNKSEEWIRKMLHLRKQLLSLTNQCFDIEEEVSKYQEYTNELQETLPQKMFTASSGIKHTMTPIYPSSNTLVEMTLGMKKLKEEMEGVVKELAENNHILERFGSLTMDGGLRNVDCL
The note with it: at 1 µM.

On to `O=[N+]([O-])c1ccc(-c2nc(-c3ccc(F)cc3)c(-c3ccncc3)[nH]2)cc1`, for which the residual activity in assay [1] amounted to 107%; in assay [2] it was 104%; in assay [3], 91%; in [4], 97%; in assay [5], 91%; in assay [6], 109%. The residual activity came to 103% in assay [7], 98% in assay [8], 96% in assay [9] and 87% in assay [10].
